For 33 molecules, inhibition results are on record in ChEMBL document CHEMBL1961873, “Compounds: GSK PKIS; Assays: Nanosyn kinase panel” (2012).

For orientation: inhibition means the change of the read-out against control, counted positive when it falls.

Cyclin-dependent kinase 4 (Homo sapiens), sequence (P11802 whole entry): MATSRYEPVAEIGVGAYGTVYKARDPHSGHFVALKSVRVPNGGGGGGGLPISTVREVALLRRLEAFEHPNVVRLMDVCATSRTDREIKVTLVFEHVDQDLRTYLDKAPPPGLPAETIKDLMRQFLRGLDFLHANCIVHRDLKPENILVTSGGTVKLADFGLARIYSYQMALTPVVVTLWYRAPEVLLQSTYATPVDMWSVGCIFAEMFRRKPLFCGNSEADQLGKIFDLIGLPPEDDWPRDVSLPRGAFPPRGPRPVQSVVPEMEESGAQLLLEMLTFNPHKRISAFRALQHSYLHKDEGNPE

The first assay has as its target Cyclin-dependent kinase 4 (Homo sapiens) (UniProt P11802). Conditions: at 1 µM.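 Further: enzyme tested as the CDK4–cyclin D complex, with the value reported as mean percent inhibition.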
For `N#Cc1c(NC(=O)c2ccccc2F)sc2c1CCCC2`, the inhibition was 1.2%. Regarding `Cc1ccc(Nc2ccnc(Nc3cccc(C(N)=O)c3)n2)cc1O`, the inhibition is 1.32%.

Turning to `Cc1ccc(C(=O)NC2CC2)cc1-c1ccc2[nH]ncc2c1`, the inhibition came out at 1.78%. The same measure, in the same setting: the value for `COc1cc(Nc2nccc(-c3cnn4ncccc34)n2)cc(OC)c1` was 78.5%.

As to `NS(=O)(=O)c1cccc(-c2cc3ccncc3cc2OCc2ccccc2)c1`, the inhibition came out at 6.33%.

Regarding `CC(C)c1ccc(Nc2nccc(-c3cnn4ncccc34)n2)cc1`, the inhibition is 39.5%. On to `CCOc1nccc2c1nc(-c1nonc1N)n2CC`, for which the inhibition was 1.83%. Take `c1ccc(Cc2nc3ccc(Nc4ncnc5ccccc45)cc3[nH]2)cc1`: the inhibition came out at 5.27%. Consider `Cc1ccc(O)cc1Nc1ccnc2ccc(S(C)(=O)=O)cc12`, for which the inhibition was 4.37%. On the same count and under the same terms, the value for `Cc1ccc(NC(=O)CC2CC2)cc1-c1ccc(C(=O)NCC2CC2)cc1` was 2.18%; that for `O=S(=O)(CCOCc1ccc(-c2ccc3ncnc(Nc4ccc(OCc5cccc(F)c5)c(Cl)c4)c3c2)o1)c1ccccc1` was 4.69%; that for `CCn1c(-c2nonc2N)nc2c(C#CC(C)(C)O)nc(OCCNC)cc21` was 6.73%.

`COc1cc2ncn(-c3cc(OCc4ccccc4S(C)(=O)=O)c(C#N)s3)c2cc1OC`: the inhibition was 3.7%. Regarding `Nc1nccc(C#Cc2cncnc2Nc2ccc(OCc3cccc(F)c3)c(Cl)c2)n1`, the inhibition was found to be 4.61%.

As to `CCn1c(-c2nonc2N)nc2ccc(F)cc21`, the inhibition stood at 2.11%. On the same count and under the same terms, as for `NS(=O)(=O)c1ccc(NC=C2C(=O)Nc3ccc4ncsc4c32)cc1`, the figure is 71.3%; as for `COC(=O)c1ccc2c(c1)C(=Cc1cc(Br)c(O)c(Br)c1)C(=O)N2`, 4.69%; as for `Cc1cc(-c2ccccn2)cc(C)c1/C=C/c1cncc(-c2nn[nH]n2)c1`, 8.73%.

The target of another assay is Cyclin-dependent kinase 5 (Homo sapiens) (UniProt Q00535). Conditions: at 0.1 µM.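 Further: enzyme tested as the CDK5/p35 complex, values are mean percent inhibition.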
Cyclin-dependent kinase 5 (Homo sapiens), sequence (Q00535 whole entry, looked up): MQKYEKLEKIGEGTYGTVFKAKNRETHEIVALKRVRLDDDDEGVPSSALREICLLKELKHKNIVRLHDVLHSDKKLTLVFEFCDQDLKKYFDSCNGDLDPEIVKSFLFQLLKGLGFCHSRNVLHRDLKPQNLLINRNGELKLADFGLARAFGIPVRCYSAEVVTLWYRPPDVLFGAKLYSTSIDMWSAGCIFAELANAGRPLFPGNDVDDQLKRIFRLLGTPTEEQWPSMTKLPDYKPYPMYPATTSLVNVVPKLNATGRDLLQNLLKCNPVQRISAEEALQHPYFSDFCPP
As for `Nc1ccc(C#Cc2cncnc2Nc2ccc(OCc3cccc(F)c3)c(Cl)c2)cc1`, the inhibition was determined as 0.23%. On to `ON=C1CCc2cc(-c3nc(C4CCNCC4)[nH]c3-c3ccncc3)ccc21`, for which the inhibition was found to be 0.57%.

With `CS(=O)(=O)CCNCc1nc(-c2ccc3ncnc(Nc4ccc(OCc5cccc(C(F)(F)F)c5)cc4)c3c2)cs1`, the inhibition was 0.46%.

For the molecule `Cc1ccc2c(-c3ccnc(Nc4ccc5c(c4)OCCO5)n3)c(-c3ccc(C(F)(F)F)cc3)nn2n1`, the inhibition turned out to be 0.21%. For `CN(C)C(=O)O[C@H]1CN[C@H](C#Cc2cc3ncnc(Nc4ccc(OCc5cccc(F)c5)c(Cl)c4)c3s2)C1`, the inhibition stood at 0.51%. On to `COc1cc(/C=N/Nc2ncnc3c2cnn3C(C)C)ccc1O`, for which the inhibition worked out at 10.4%.

Turning to `Cc1cc(Cl)cc2c1NC(=O)C2=NNc1ccc(S(N)(=O)=O)cc1`, the inhibition was found to be 0.57%. For the molecule `Nc1nccc(-c2c(-c3ccc(F)cc3)nn3cc(C(F)(F)F)ccc23)n1`, the inhibition was determined as 0.43%. In the case of `COC(=O)c1cncc(/C=C/c2c(C)cc(O)cc2C)c1`, the inhibition is 1.02%.

For `Cc1nc(-c2ccccc2)n2nc(NCCCN3CCOCC3)ncc12`, the inhibition is 0.75%. As to `Cc1ccc2c(c1)/C(=N/Nc1ccc(S(N)(=O)=O)cc1)C(=O)N2`, the inhibition was 9.16%. Same read-out and setting: the value for `CCCN1CCCC(c2ccc(Nc3nc(Nc4cc(F)ccc4C(N)=O)c4cc[nH]c4n3)c(OC)c2)C1` (stereo unspecified) was 0.43%.

As to `CN(c1ccc(NC(=O)Nc2ccc(OC(F)(F)F)cc2)cc1)c1ccnc(Nc2cccc(S(N)(=O)=O)c2)n1`, the inhibition was determined as 0.45%. Take `O=C1Nc2ccccc2/C1=C/Nc1ccc2[nH]c(=O)[nH]c2c1`: the inhibition worked out at 3.13%. Take `FC(F)(F)c1ccc(-c2nn3ncccc3c2-c2ccnc(Nc3ccc4c(c3)OCCO4)n2)cc1`: the inhibition was 5.49%. For the molecule `N#Cc1c(NC(=O)c2ccccc2F)sc2c1CCCC2`, the inhibition was 0.27%. Regarding `Cc1ccc(Nc2ccnc(Nc3cccc(C(N)=O)c3)n2)cc1O`, the inhibition is -3.13%. Regarding `Cc1ccc(C(=O)NC2CC2)cc1-c1ccc2[nH]ncc2c1`, the inhibition turned out to be 0.3%.

In the case of `COc1cc(Nc2nccc(-c3cnn4ncccc34)n2)cc(OC)c1`, the inhibition was 63%.

With `NS(=O)(=O)c1cccc(-c2cc3ccncc3cc2OCc2ccccc2)c1`, the inhibition stood at 1.96%. On to `CC(C)c1ccc(Nc2nccc(-c3cnn4ncccc34)n2)cc1`, for which the inhibition was found to be 12.7%.

Consider `CCOc1nccc2c1nc(-c1nonc1N)n2CC`, for which the inhibition was 0.91%. As to `c1ccc(Cc2nc3ccc(Nc4ncnc5ccccc45)cc3[nH]2)cc1`, the inhibition is 3.52%. For the molecule `Cc1ccc(O)cc1Nc1ccnc2ccc(S(C)(=O)=O)cc12`, the inhibition was found to be 0.36%.

Consider `Cc1ccc(NC(=O)CC2CC2)cc1-c1ccc(C(=O)NCC2CC2)cc1`, for which the inhibition is 0.04%. `O=S(=O)(CCOCc1ccc(-c2ccc3ncnc(Nc4ccc(OCc5cccc(F)c5)c(Cl)c4)c3c2)o1)c1ccccc1`: the inhibition amounted to 4.26%. On the same count and under the same terms, the value for `CCn1c(-c2nonc2N)nc2c(C#CC(C)(C)O)nc(OCCNC)cc21` was 1.64%; that for `COc1cc2ncn(-c3cc(OCc4ccccc4S(C)(=O)=O)c(C#N)s3)c2cc1OC` was 1.86%; that for `Nc1nccc(C#Cc2cncnc2Nc2ccc(OCc3cccc(F)c3)c(Cl)c2)n1` was 1.09%. The same measure, in the same setting: the value for `CCn1c(-c2nonc2N)nc2ccc(F)cc21` was 0.58%; that for `NS(=O)(=O)c1ccc(NC=C2C(=O)Nc3ccc4ncsc4c32)cc1` was 68.2%; that for `COC(=O)c1ccc2c(c1)C(=Cc1cc(Br)c(O)c(Br)c1)C(=O)N2` was 1.03%.

Regarding `Cc1cc(-c2ccccn2)cc(C)c1/C=C/c1cncc(-c2nn[nH]n2)c1`, the inhibition was 3.27%.
